Hits are enriched below; roughly 7% of the tested compounds scored in any of these assays.
GCN5L2 inh = qHTS Assay for Inhibitors of GCN5L2 | GCN5L2 HAT assay, ThioGlo1 CoA-SH fluorescence | Potency, µM (titrated, usually from 58.9 µM), for the others: at the top dose activity change, negative = inhibition, actives largely listed as inhibitors | 390,000 compounds, 0.21% hits; further: potency means the concentration at half of the fitted maximal effect; on the % scale 0 is the no-effect control and ±100 the full control effect
Target sequence (Q92830 whole entry, looked up): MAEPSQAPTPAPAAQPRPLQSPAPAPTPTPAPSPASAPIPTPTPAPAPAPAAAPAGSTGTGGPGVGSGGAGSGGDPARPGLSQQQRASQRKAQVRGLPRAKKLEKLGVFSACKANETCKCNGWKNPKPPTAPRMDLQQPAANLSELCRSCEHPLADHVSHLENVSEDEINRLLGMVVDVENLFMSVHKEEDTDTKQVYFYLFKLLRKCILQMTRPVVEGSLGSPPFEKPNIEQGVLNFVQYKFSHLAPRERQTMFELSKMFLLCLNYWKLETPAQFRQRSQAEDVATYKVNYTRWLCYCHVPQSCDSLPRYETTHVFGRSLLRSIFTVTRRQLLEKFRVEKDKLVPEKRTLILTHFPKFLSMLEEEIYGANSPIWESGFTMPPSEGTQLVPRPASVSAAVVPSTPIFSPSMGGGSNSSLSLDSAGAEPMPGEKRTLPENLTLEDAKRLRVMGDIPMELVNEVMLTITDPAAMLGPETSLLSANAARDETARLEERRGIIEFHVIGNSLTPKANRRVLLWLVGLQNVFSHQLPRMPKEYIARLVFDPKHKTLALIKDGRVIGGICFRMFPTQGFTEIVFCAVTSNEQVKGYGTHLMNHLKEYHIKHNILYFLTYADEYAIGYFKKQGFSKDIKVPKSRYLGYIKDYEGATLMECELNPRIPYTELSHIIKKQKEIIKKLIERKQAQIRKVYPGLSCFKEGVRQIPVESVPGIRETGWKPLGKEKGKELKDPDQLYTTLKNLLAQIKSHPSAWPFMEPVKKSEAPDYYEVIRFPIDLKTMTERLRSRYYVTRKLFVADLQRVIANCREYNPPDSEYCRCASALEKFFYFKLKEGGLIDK
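Enzyme at 20nM final was mixed with library compounds for 15 min at room temperature. Peptide H3(1-25) at 75uM, acetyl-CoA at 70uM and ThioGlo1 at 50uM were then added. Plates were read immediately and after 20 min (Ex340nm/Em540nm).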
PLK1 PBD block = qHTS for Inhibitors of PLK1-PDB (polo-like kinase 1 - polo-box domain): Primary Screen | Serine/threonine-protein kinase PLK1 (Homo sapiens), P53350 | Plk1 PBD binding of FITC phosphopeptide, fluorescence polarization | Potency, µM, for the others: max response, negative = inhibition, most hits filed as inhibitors | 360,000 compounds, 2.8% hits; further: potency means the concentration at half of the fitted maximal effect; series mostly up to about 57 µM; on the % scale 0 is the no-effect control and ±100 the full control effect; nearly all actives have a fitted effect of over 65% in size
PI5P4Ka inh = qHTS for Inhibitors of phosphatidylinositol 5-phosphate 4-kinase (PI5P4K) | 330,000 compounds, 1.2% hits | Phosphatidylinositol 5-phosphate 4-kinase type-2 alpha (Homo sapiens), P48426 | PI5P4Kalpha enzyme, ADP-Glo luminescence, 60 min; active compounds read low | max response, %; active means max response of -50% or lower; inconclusive means between -30% and -50%; inactive means -30% or higher; further: value at the top dose of about 77 µM; on the % scale 0 is the no-effect control and ±100 the full control effect
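Enzyme plus substrate dispensed, test compounds pinned in, then ATP (5 microM final) added. After 60 min at RT, ADP-Glo reagent 1 for 45 min and reagent 2 for 30 min preceded luminescence imaging.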
JMJD2A Tudor = qHTS Assay for Inhibitors of JMJD2A-Tudor Domain; Lysine-specific demethylase 4A (Homo sapiens), O75164; AlphaScreen JMJD2A-Tudor / H3K4me3 peptide binding; Potency, µM (doses to about 114 µM), for inactives: at the top dose activity change, negative = inhibition, most hits filed as inhibitors; 390,000 compounds, 4.4% hits; further: potency means the concentration at half of the fitted maximal effect; on the % scale 0 is the no-effect control and ±100 the full control effect; nearly all actives have a fitted effect of over 50% in size
HP1b chromo inh = HTS for Inhibitors of HP1-beta Chromodomain Interactions with Methylated Histone Tails; AID 540317, 2011; Potency, µM (series often up to 114 µM), without a hit: at the highest dose activity change, negative = inhibition, hits mostly inhibitors; Chromobox protein homolog 1 (Homo sapiens), P83916; AlphaScreen HP1-beta / biotin-H3K9me3 peptide binding; 390,000 compounds, 0.56% hits; further: potency means the concentration at half of the fitted maximal effect; nearly all actives have a fitted effect of over 70% in size
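Compound inhibition of the preformed complex between 50 nM HP1-beta and 50 nM biotinylated H3K9me3 peptide was read by AlphaScreen. Buffer was PBS pH 7.4 with 0.01% Tween-20. Incubations ran 30 min at room temperature, with 10 ug/mL donor/acceptor beads.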
BAZ2B inh = qHTS Assay for Inhibitors of BAZ2B; 360,000 compounds, 4.4% hits; AlphaScreen BAZ2B-H3K14Ac peptide displacement; Potency, µM (doses to about 114 µM), inactives show at the highest dose activity change, negative = inhibition, usual class: inhibitors; Bromodomain adjacent to zinc finger domain protein 2B (Homo sapiens), Q9UIF8; further: potency means the concentration at half of the fitted maximal effect; on the % scale 0 is the no-effect control and ±100 the full control effect; nearly all actives have a fitted effect of over 60% in size
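Complex of BAZ2B and biotin-H3K14Ac (50 nM apiece) forms over 30 min at RT, then faces library compounds up to 110 uM for another 30 min; AlphaScreen beads added, 20 min dark incubation, luminescence read.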
An asterisk follows results filed as active; [ ] = another dose, or the depositor's remark. Unless noted, the call rests on the fitted dose curve; in most records, active means well fitted curve in the direction sought with a large enough effect; inconclusive means small, poorly fitted or top-dose-only effect, or another doubt; inactive means no such curve, though single readings can be large; an effect the other way counts as inactive or inconclusive.

Screening CCC(NC(=O)CCc1c(C)c2cc3c(C)c(C)oc3cc2oc1=O)C(=O)N[C@@H](Cc1ccccc1)C(=O)O (stereo partly drawn) returned GCN5L2 inh -14%, PLK1 PBD block -9%, PI5P4Ka inh -3, JMJD2A Tudor inconclusive, HP1b chromo inh 3% and BAZ2B inh 50µM*.
`COC(=O)C1=C(O)/C(=C\c2ccc(OCC(=O)Nc3ccccc3OC)cc2)N=C1C` gave GCN5L2 inh 2%, PLK1 PBD block 21µM*, PI5P4Ka inh inconclusive, JMJD2A Tudor inconclusive, HP1b chromo inh 19% and BAZ2B inh -22%.
Screening CCN1/C(=C2\C(=O)N(c3ccccc3)N=C2C)C=Cc2cc(C)ccc21 returned GCN5L2 inh -12%, PLK1 PBD block -8%, PI5P4Ka inh -4, JMJD2A Tudor -8%, HP1b chromo inh 21% and BAZ2B inh 56µM*.
Screening Cc1ccccc1-c1noc(-c2ccc(N3CCCC3)c([N+](=O)[O-])c2)n1 returned GCN5L2 inh -4%, JMJD2A Tudor -9%, HP1b chromo inh 45% and BAZ2B inh -2%.
For Cc1cccc(NC(=O)N2CCC(CN3CCOCC3)CC2)c1C the results were GCN5L2 inh -1%, JMJD2A Tudor -12%, HP1b chromo inh 37% and BAZ2B inh -1%.
For Nc1cc2c(cc1C(=O)c1ccccc1F)OCCO2 the results were GCN5L2 inh 1%, PLK1 PBD block -8%, PI5P4Ka inh -1, JMJD2A Tudor -35%, HP1b chromo inh -2% and BAZ2B inh inconclusive.
`COc1cccc(CN(C)CC(=O)NC(=O)NCc2ccco2)c1` gave GCN5L2 inh -19%, PLK1 PBD block -16%, PI5P4Ka inh -18, JMJD2A Tudor 89µM*, HP1b chromo inh 50µM* and BAZ2B inh 50µM*.
`N#Cc1ccsc1NC(=O)c1ccccn1` gave GCN5L2 inh -18%, PLK1 PBD block -13%, PI5P4Ka inh -11, JMJD2A Tudor 20µM*, HP1b chromo inh 9% and BAZ2B inh 10µM*.
Screening CCOc1ccccc1NC(=O)C1CCN(S(=O)(=O)c2ccccc2)CC1 returned GCN5L2 inh -3%, JMJD2A Tudor -13%, HP1b chromo inh 16% and BAZ2B inh 0%.
For N#Cc1c(N2CCN(c3ccc(F)cc3)CC2)nc(N)c2c(N)nc3c(c12)CC(=O)N3C1CC1 the results were GCN5L2 inh -6%, PLK1 PBD block -29%, PI5P4Ka inh -50*, JMJD2A Tudor -29%, HP1b chromo inh -19% and BAZ2B inh inconclusive.
Cc1cc(C)n2c(Nc3c(C)cccc3C)c(-c3ccccn3)nc2n1 was read as PLK1 PBD block 1% and PI5P4Ka inh 2.
CSc1ccc(-c2sc(Nc3cccc4ccccc34)n[n+]2-c2ccccc2)cc1 was read as GCN5L2 inh -8%, PLK1 PBD block inconclusive, PI5P4Ka inh -9, JMJD2A Tudor 79µM*, HP1b chromo inh 13% and BAZ2B inh 18µM*.
For O=C(Nc1cccc(C(F)(F)F)c1)c1cccc(NS(=O)(=O)c2ccc(Br)c(C(=O)O)c2)c1 the results were GCN5L2 inh 1%, PLK1 PBD block 2%, PI5P4Ka inh 0, JMJD2A Tudor -16%, HP1b chromo inh 17% and BAZ2B inh -13%.
Screening C[N+]1(CCn2ccc3ccccc32)CCCCC1 returned GCN5L2 inh -11%, PLK1 PBD block -4%, PI5P4Ka inh -4, JMJD2A Tudor 25µM*, HP1b chromo inh -5% and BAZ2B inh -5%.
`COc1ccccc1NC(=O)CN1C(=O)COc2ccc(S(=O)(=O)N3CCCCCC3)cc21` gave GCN5L2 inh -16%, PLK1 PBD block 30µM*, PI5P4Ka inh -10, JMJD2A Tudor inconclusive, HP1b chromo inh 3% and BAZ2B inh -5%.
Screening Cc1ccc(/C=C/C(=O)O)cc1S(=O)(=O)NCCCO returned GCN5L2 inh -3%, PLK1 PBD block -8%, PI5P4Ka inh -15, JMJD2A Tudor -12%, HP1b chromo inh 26% and BAZ2B inh 0%.
Screening COc1ccc(CN2CCN(C(=O)c3ccccc3C(=O)c3ccccc3)CC2)cc1OC returned PLK1 PBD block 6%, PI5P4Ka inh -5, JMJD2A Tudor 1% and HP1b chromo inh 31%.
For CN(C)c1ccc(NC(=O)CN2CCN(CC(=O)Nc3ccc(Br)cc3)CC2)cc1 the results were GCN5L2 inh 1%, JMJD2A Tudor -23%, HP1b chromo inh 20%[57 µM] and BAZ2B inh -15%.
C/C=C/COc1nc2c(c(=O)n(C)c(=O)n2C)n1C was read as GCN5L2 inh -3%, PLK1 PBD block 3µM*, PI5P4Ka inh inconclusive, JMJD2A Tudor -27%[11.4 µM], HP1b chromo inh inconclusive and BAZ2B inh 2%.
CC(NCC1COc2ccccc2O1)C1COc2ccccc2O1 (stereo not drawn) was read as GCN5L2 inh 0%, PLK1 PBD block inconclusive, PI5P4Ka inh 0, JMJD2A Tudor 4µM*, HP1b chromo inh -4%[57 µM] and BAZ2B inh inconclusive.
COc1ccc(C(=O)COC(=O)c2cnc(C)cn2)c(OC)c1 was read as GCN5L2 inh -4%, PLK1 PBD block -2%, PI5P4Ka inh -56*, JMJD2A Tudor -19%, HP1b chromo inh -5% and BAZ2B inh 7%.
Screening CCNC(=O)C1CCN(c2nc3ccccc3nc2C(F)(F)F)CC1 returned GCN5L2 inh 7%, JMJD2A Tudor 2%, HP1b chromo inh 28% and BAZ2B inh 0%.
Screening Clc1ccccc1OCCCCN1CCCC1 returned GCN5L2 inh 22%, PLK1 PBD block -2%, JMJD2A Tudor 3.2µM*, HP1b chromo inh inconclusive and BAZ2B inh inconclusive.
Screening O=C(Nc1ccccc1-c1nc2ccccc2s1)c1cc(Cl)cc(Cl)c1 returned GCN5L2 inh -3%, JMJD2A Tudor 4%, HP1b chromo inh 12%[57 µM] and BAZ2B inh 6%.
Screening Cc1ccc(S(=O)(=O)c2nc(-c3ccc(F)cc3)oc2N2CCOCC2)cc1 returned GCN5L2 inh -9%, PLK1 PBD block -6%, PI5P4Ka inh -1, JMJD2A Tudor -18%, HP1b chromo inh 16% and BAZ2B inh -32%.

Assay outcomes: PubChem BioAssay, National Center for Advancing Translational Sciences (NCATS)
